p53null 39C tox – kills p53 null cells at the nonpermissive temperature; H1299 p53-null (neo) cells, 39C, ATPlite viability, 24 h; Potency, µM (doses to about 46.1 µM), for inactives: at the top dose activity, negative = cell killing, most hits filed as cytotoxic; hit rate 0.97% among 55,000;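 also: 0% = DMSO only and -100% = full killing by 100 µM tamoxifen; nearly all actives have a fitted effect of over 50% in size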
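H1299 lung cancer cells, p53-null (H1299-neo) or expressing p53 A138V (H1299-p53A138V), were plated overnight at 37C, then exposed to compounds at up to 46 uM for 24 hr at 39C. Viability was read by ATP-based luminescence.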
NTMT1 inhibitor – blocks human N-terminal methyltransferase 1 activity | AID 1645870 | NTMT1 MTase-Glo SAH luminescence, purified enzyme | hit rate 2.5% among 59,000 | Potency, µM (doses to about 114 µM), for inactives: at the top dose activity change, negative = inhibition, actives largely listed as inhibitors | Q9BV86;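 also: plate controls were DMSO vehicle for no effect and no enzyme for full effect; nearly all actives have a fitted effect of over 65% in size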
Target sequence (Q9BV86 whole entry, looked up): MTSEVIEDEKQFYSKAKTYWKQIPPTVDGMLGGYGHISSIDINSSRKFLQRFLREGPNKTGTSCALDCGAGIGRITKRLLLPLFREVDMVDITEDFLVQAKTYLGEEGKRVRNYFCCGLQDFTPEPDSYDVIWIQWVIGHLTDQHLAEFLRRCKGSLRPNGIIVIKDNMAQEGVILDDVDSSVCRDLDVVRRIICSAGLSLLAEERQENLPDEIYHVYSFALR
p53null 32C tox – kills p53 null cells at the permissive temperature; hit rate 0.62% among 55,000; H1299-neo p53 null cells, ATP luminescence, 24 h, 32C; Potency, µM (series often up to 46.1 µM), for the others: top-dose activity change, negative = cytotoxicity, most hits filed as cytotoxic;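 also: 0% = DMSO only and -100% = full killing by 100 µM tamoxifen; nearly all actives have a fitted effect of over 55% in size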
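We seeded p53-null H1299-neo cells, incubated them overnight at 37C, and added compounds across a range up to 46 uM. After 24 hours at 32C, ATP reagent was applied for 20 min at room temperature and luminescence recorded.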
SKOV3 invasion – ovarian cancer metastasis inhibition, 3D TME model. SKOV3ip1-GFP adhesion/invasion on 3D omental model, fluorescence. hit rate 0.1% among 46,000. Potency, µM (highest dose often 45.8 µM), without a hit: at the highest dose activity change, negative = inhibition, usual class: inhibitors. AID 1963576;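 also: plate controls were DMSO wells for no effect and tomatine positive control wells for full effect; nearly all actives have a fitted effect of over 65% in size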
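Adhesion/invasion was scored as fixed GFP-labeled SKOV3ip1 cell counts (488/509 nm), normalized to DMSO and tomatine controls. Cancer cells in serum-free medium, with four compound doses (0.36-46 umol/L), sat 2 hr at RT then 16 hr at 37 C on a 48 hr fibroblast/mesothelial/ECM culture.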
Active calls of the source: *; i = inactive; ? = inconclusive; . = no result shown; ! = a repeat was not active; [ ] = dose if it differs, or a comment. Many of the other results were omitted from the sample, so hits are more common in it than they were. Calls follow the shape of the dose curve; as a rule, active = well fitted curve in the direction sought with a large enough effect; inconclusive = small, poorly fitted or top-dose-only effect, or another doubt; inactive = no such curve, though single readings can be large; an effect the other way counts as inactive or inconclusive. Potency is read from the fitted curve at half-maximal effect.

SMILES | p53null 39C tox | NTMT1 inhibitor | p53null 32C tox | SKOV3 invasion
CC1(C)CC(=O)c2sc(NC(=O)c3cccs3)nc2C1 | 1.1µM* | . | 2.2µM* | .
Cc1sc(C)c2c1C(=O)NS2(=O)=O | . | 6% | . | .
Cc1nn(Cc2ccc(Cl)cc2Cl)c(C)c1NC(=O)CCl | 13µM* | . | 5% | .
CCCC(=O)Nc1ccc(O)c(C(C)=O)c1 | . | -9%[57.5 µM] | . | .
CCOc1ccccc1CNC(=O)C1CCN(c2nnc(C)c3c(C)n(-c4ccc(C)cc4)nc23)CC1 | 16µM* | ? | ? | 7.9µM*
O=C(O)c1cccc(S(=O)(=O)Nc2nccs2)c1 | . | -12% | . | .
Nc1cc(COc2c(Cl)cc(C[C@H](N)C(=O)O)cc2Cl)c2oc(-c3ccccc3)nc2c1 | . | -2% | . | .
Cc1ccc(Cl)cc1N1CCN(C(=O)C2CCN(Cc3nc(-c4ccc(Cl)cc4)oc3C)CC2)CC1 | -1% | 1% | -5% | -2%
COc1ccc(NC(=S)Nc2cc(C)cc(C)n2)cc1OC | 20% | . | . | .
O=S(=O)(Nc1nc2ccccc2s1)c1ccc(NCc2ccc(Br)cc2O)cc1 | . | 28µM* | . | .
CN(C)C(=S)SC(=S)N(C)C | . | 25µM* | . | .
CCCc1nc(C)c2c(=O)[nH]c(-c3cc(S(=O)(=O)N4CCN(CC)CC4)ccc3OCC)nn12 | . | 14µM*! | . | ?
Cc1cccc(CS(=O)(=O)c2ncc(Cl)c(C(=O)Nc3nnc(C(C)C)s3)n2)c1 | 13µM* | 17% | 39% | ?
Cc1cccc(C=NNc2cc(N3CCOCC3)nc(OCCc3ccccn3)n2)c1 | . | 22µM* | . | -31%
COc1cccc(C2N(c3ccc(Cl)cc3)C(=O)C3CCCN32)c1 (stereo not drawn) | 0% | . | 0% | .
CO[C@@H]1[C@@H](O)[C@H](O)[C@@H](n2c3c(Cl)cccc3c3c4c(c5c6cccc(Cl)c6[nH]c5c32)C(=O)NC4=O)O[C@H]1CO | . | -12% | . | .
O=S(=O)(c1ccc(Cl)cc1)c1nnn2c1nc(NCc1ccccc1)c1sccc12 | ? | 89µM* | -8% | -3%
CCN1C(=O)N2Cc3cc(OC)cc(OC)c3[C@@H](C)C=C2C12CCN(Cc1cc(C)cc(C)c1)CC2 | . | 21% | . | .
CNc1oc(-c2ccc3cnccc3c2)nc1C#N | . | 2% | . | .
COc1ccc(CC(=O)Nc2sc3c(c2C(=O)Nc2cccc(Cl)c2)CCCCC3)cc1 | -3% | 19% | -4% | ?
CS(=O)(=O)c1ccc([C@@H](CC2CCCC2)C(=O)Nc2nccs2)cc1 | . | 3% | . | .
Cc1cc(NS(=O)(=O)c2ccc(NC(=O)CCc3ccc(Cl)c(Cl)c3)cc2)no1 | . | 11% | . | .
CN(C)/C(N)=N/C(=N)N | . | 48%[57.5 µM] | . | .
Cc1ccc2nc(-c3cccc(N)c3)[nH]c2c1 | ? | . | 13µM* | .
CNCc1ccc(C)c(NC(=O)c2ccc(Nc3nc(-c4ccccc4)c4ccccc4n3)cc2)c1 | . | 35µM* | . | .
SMILES | p53null 39C tox | NTMT1 inhibitor | p53null 32C tox | SKOV3 invasion
C=C1CCC2C(C)(C)CC(=O)CC2(C)C1CCC(C)CCO (stereo not drawn) | . | 10%[57.5 µM] | . | .
Cc1cccc(NS(=O)(=O)c2ccc3nc(-c4ccccc4)[nH]c3c2)c1C | 11µM* | 3% | ? | i
Cc1ccc(S(=O)(=O)c2cnc(SCC(=O)Nc3ccccc3C(F)(F)F)[nH]c2=O)cc1C | -8% | 89µM* | 4% | i
CCC(=O)NCCc1nc2cc(NC(=O)c3cccc(Br)c3)ccc2n1C | 10µM* | -25% | 13µM* | 2%
O=C(C[C@@H]1C/C=C\CCC(=O)O[C@H](c2ccccc2)CNC1=O)NCc1ccc(Cl)cc1 | . | 17% | . | .
CN1CCCN(C(=O)c2cccc(-c3ccc(/C=C4\C(=O)Nc5ccc(Cl)cc54)o3)c2)CC1 | . | 7.9µM* | . | .
Cc1ccc(NC(=O)c2cc3c(s2)CCCC3)cc1S(=O)(=O)Nc1ccccc1Cl | 9% | . | 35% | .
COc1ccccc1Nc1c2c(nc3ccc(NC(=O)c4ccc(OC)c(OC)c4)cc13)CCCC2 | 22µM* | -5% | ? | ?
Cc1ccc2nc(-c3ccccc3F)c(Nc3ccc(Cl)cc3)n2c1 | 20µM* | -20% | 36% | i
Cn1c(CNc2cccc(C(=O)NCc3ccccc3C(F)(F)F)c2)nnc1-c1ccncc1 | . | 15% | . | .
CCC(=O)N1CCc2cc(Br)cc(S(=O)(=O)N3CCCC(C(=O)Nc4ccc(OC)cc4OC)C3)c21 (stereo not drawn) | -4% | 89µM* | 5% | 6%
COc1ccc(NC(=O)Cn2c(SCc3ccc(C)cc3)nc3cccnc32)cc1OC | 5µM* | -21% | 3.5µM* | -4%
Cc1ccc(S(=O)(=O)Nc2ccc(C)cc2C(=O)Nc2nc(-c3ccccc3)cs2)cc1 | . | -6% | . | .
O=C1OC2(c3ccccc31)c1cc(Br)c(O)c(Br)c1Oc1c2cc(Br)c(O)c1Br | . | 50µM* | . | .
N#Cc1c(-c2cc(C(F)(F)F)cc(C(F)(F)F)c2)no[n+]1[O-] | . | 5% | . | .
CN(C)CCNC(=O)c1ccc(Cn2c(SCc3ccc(F)cc3)nc3cccnc32)cc1 | -10% | ? | -11% | -17%
Cc1cccc(/C=N/Nc2cc(N3CCOCC3)nc(OCCc3ccccn3)n2)c1 | . | -22% | . | .
CC(C)[C@@H](C)/C=C/[C@@H](C)[C@H]1CC[C@H]2C3=CC=C4C[C@@H](O)CC[C@]4(C)C3=CC[C@]12C | . | -8%[57.5 µM] | . | .
COc1cc(/C=N/O)ccc1OCc1ccc(C(=O)O)cc1 | 8.9µM* | . | 13µM* | .
CC(C(=O)NCc1cccc(Br)c1)n1ncn2cccc2c1=O (stereo not drawn) | 13µM* | ? | ? | -11%
COc1cc(OC)c(C(CC(=O)N2CC(C)CC(C)C2)c2ccc3c(c2)OCO3)c(OCC(N)=O)c1 (stereo not drawn) | . | 13%[228 µM] | . | .
CC(C)c1ccc(NS(=O)(=O)c2ccc3nc(-c4ccccc4)[nH]c3c2)cc1 | 20µM* | -16% | ? | -2%
FC(F)(F)c1ccccc1-c1nc(NCc2ccc(Cl)c(Cl)c2)c2ccccc2n1 | . | 23% | . | .
COc1ccc(Cl)cc1NC(=O)C1CCN(c2nnc(C)c3c(C)n(-c4ccccc4)nc23)CC1 | -6% | 6% | 15% | i

Screens (PubChem)
